The experiment deals with Aedes aegypti larvae. The experiment in a line: larval motility relative to same well at 0 h (fraction); higher = more motile (less active compound), active = 0.4 or less. Particulars: 10 µM. Put shortly: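 Relative motility is the score of a well divided by its own score at the first recording. Movies were made with INVAPP at 0, 2 and 24 h, each having 200 frames at 100 ms intervals. Larvae of Aedes aegypti, from 18–24 h hatches in pond salt solution with yeast at 25 °C, sat at about 10 per well (100 µL) in 96-well plates with compounds at 10 µM and 1% v/v DMSO. Solvent and larvicide control wells were included on every plate, and values are medians of three independent larval batches.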

The structures appear in SMILES notation. A number with no mark means an inactive call.

The results in this text go back to the supplement of paper PMC8540655.

Turning to `COc1ccc(SC(=O)N[C@H](CCC(=O)O)C(=O)O)cc1`, the larval motility was 0.861 (2 h) and 0.93 (24 h).

With `O=C(Nc1ccc(-c2ccccc2)cc1)C1=C(O)C(Cc2ccccc2)OC1=O` (stereo not drawn), the larval motility runs as follows: (2 h) 0.886; (24 h) 0.946.

In the case of `NC(=O)c1cnccn1`, the larval motility by setting is: (2 h) 0.745; (24 h) 1.

As for `CC[C@@H](CO)NCCN[C@@H](CC)CO`, the larval motility is 0.527 (2 h) and 0.604 (24 h).

For `Nc1nc(O)ncc1F`, the larval motility is, setting by setting: (2 h) 0.641; (24 h) 1.04.

`COc1cc(NC(=O)CN2C(=O)NC(c3ccccc3)(c3ccccc3)C2=O)cc(OC)c1`: the larval motility is, setting by setting: (2 h) 0.866; (24 h) 1.08.

As for `N=c1n(CCN2CCCCC2)c2ccccc2n1CC(O)COc1ccc(Cl)cc1Cl` (stereo not drawn), the larval motility reads like this: (2 h) 1.02; (24 h) 0.502.

For `CO/N=C(\C(=O)N[C@@H]1C(=O)N2C(C(=O)OCOC(=O)C(C)(C)C)=C(/C=C\c3scnc3C)CS[C@H]12)c1csc(N)n1`, the larval motility by setting is: (2 h) 1.51; (24 h) 1.18.

Turning to `C=C(C)[C@@H]1CC[C@]2(C(=O)O)CC[C@]3(C)[C@H](CC[C@@H]4[C@@]5(C)CC[C@H](O)C(C)(C)[C@@H]5CC[C@]43C)[C@@H]12`, the larval motility (2 h) is 1.08 and the larval motility (24 h) was 1.18.
